Data on twelve compounds can be found in the supplement of paper PMC10732440.

± gives the standard deviation of the averaged measurements.

In one experiment the test system is Caenorhabditis elegans N2 infected with Nematocida parisii ERTm1. As to the kind of experiment: progeny production relative to DMSO uninfected control; higher = more progeny despite microsporidia infection (inhibition of infection with low host toxicity). Particulars: infection time 6 days; 40 µM. How it is done:
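Bleach-synchronised C. elegans N2 L1 larvae (100 per well) were grown in 96-well plates in K-medium with 5x E. coli OP50 and 15,000 N. parisii spores/uL, plus Pandemic Response Box compound at 100 uM or 40 uM (1% DMSO), for 6 days at 21 C with shaking. Worms were stained with Rose Bengal, scanned on a flatbed scanner and counted with WorMachine. Progeny production is given as % of the DMSO uninfected control (triplicate wells), so higher values mean the compound restores progeny despite infection.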
Take `CCCCc1ccc(C(=O)O)nc1`: the progeny production was 3.89 ± 0.63%.

Turning to `C[C@@]1(O)[C@H](O)[C@@H](CO)O[C@H]1n1ccc2c(N)ncnc21`, the progeny production stood at 7.31 ± 1.5%.

Turning to `CN1C(=O)C(c2ccccc2)C(=O)N(c2ccccc2)c2cc(C(F)(F)F)ccc21` (centres undefined), the progeny production amounted to 3.86 ± 0.4%.

`NC1(C(=O)O)CCP(=O)(O)CC1` (centres undefined) showed a progeny production of 2.95 ± 1.1%.

Regarding `COc1ccccc1CN[C@H]1C2CCN(CC2)[C@H]1C(c1ccccc1)c1ccccc1`, the progeny production stood at 8.71 ± 4.8%.

On to `Nc1c(C(=O)NCc2ccco2)c2nc3ccccc3nc2n1CCN1CCCCC1`, for which the progeny production worked out at 6.14 ± 2.6%.

For `COc1cc(C(C)(C)CCCC(C)C)cc(OC)c1OC`, the progeny production was 5.3 ± 1.8%.

For `CCN1CCN(Cc2nc3ccc([N+](=O)[O-])cc3c(=O)n2-c2ccccc2F)CC1`, the progeny production was found to be 6.53 ± 2.2%.

As for `COC(=O)Nc1nc2ccccc2[nH]1`, the progeny production worked out at 9.55 ± 1.4%.

Regarding `CC(C)Oc1cccc(NC(=O)c2ccccc2C(F)(F)F)c1`, the progeny production is 3.26 ± 1%.

As to `O=C(NC12CC3CC(CC(C3)C1)C2)c1cc2ccccc2[nH]1`, the progeny production was determined as 6.55 ± 3.2%.

Consider `C[N+]1(C)CCCC(OC(=O)C(O)(c2ccccc2)c2ccccc2)C1` (centres undefined), for which the progeny production turned out to be 12.7 ± 11%.

Staying with this experiment, now noted: infection time 6 days; 100 µM.
In the case of `CCCCc1ccc(C(=O)O)nc1`, the progeny production was 18.3 ± 10%.

`C[C@@]1(O)[C@H](O)[C@@H](CO)O[C@H]1n1ccc2c(N)ncnc21` registered a progeny production of 15.4 ± 2%.

`CN1C(=O)C(c2ccccc2)C(=O)N(c2ccccc2)c2cc(C(F)(F)F)ccc21` (centres undefined) registered a progeny production of 8.44 ± 2%.

In turn, `NC1(C(=O)O)CCP(=O)(O)CC1` (centres undefined) registered a progeny production of 16.6 ± 16%.

On to `COc1ccccc1CN[C@H]1C2CCN(CC2)[C@H]1C(c1ccccc1)c1ccccc1`, for which the progeny production stood at 16.1 ± 5.7%.

For the compound `Nc1c(C(=O)NCc2ccco2)c2nc3ccccc3nc2n1CCN1CCCCC1`, the progeny production is 8.06 ± 4%.

`COc1cc(C(C)(C)CCCC(C)C)cc(OC)c1OC` yielded a progeny production of 12.1 ± 4.9%.

`CCN1CCN(Cc2nc3ccc([N+](=O)[O-])cc3c(=O)n2-c2ccccc2F)CC1` gave a progeny production of 16.4 ± 6.8%.

On to `COC(=O)Nc1nc2ccccc2[nH]1`, for which the progeny production was found to be 19.7 ± 17%.

For `CC(C)Oc1cccc(NC(=O)c2ccccc2C(F)(F)F)c1`, the progeny production was found to be 18.9 ± 12%.

Compound `O=C(NC12CC3CC(CC(C3)C1)C2)c1cc2ccccc2[nH]1` displayed a progeny production of 5.96 ± 4%.

On to `C[N+]1(C)CCCC(OC(=O)C(O)(c2ccccc2)c2ccccc2)C1` (centres undefined), for which the progeny production is 4.14 ± 1.8%.
